Experimental data published in PubChem BioAssay (NCATS).
Records with an inconclusive call do not appear. Activity calls are given as the source filed them. Calls follow the shape of the dose curve; as a rule, active = well fitted curve in the direction sought with a large enough effect; inconclusive = small, poorly fitted or top-dose-only effect, or another doubt; inactive = no such curve, though single readings can be large; an effect the other way counts as inactive or inconclusive.

Legend:
[1] = P-glycoprotein substrates identified in KB-8-5-11 adenocarcinoma cell line, qHTS therapeutic library screen (AID 1346987); also: nearly all actives have a fitted effect of over 65% in size; as to activity change, negative = cytotoxicity: series mostly up to about 44 µM
Outline: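 Steps: plate 500 KB-8-5-11 cells/well in DMEM + 10% FCS (colchicine removed); pin compounds in dose-response; incubate 72 h, 37 degree C, 5% CO2; add CellTiter-Glo, 5 min; read luminescence.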

[2] = tested on: Zika virus NS2B-NS3 protease (unlinked complex); assay: Primary screen GU Rhodamine qHTS for Zika virus inhibitors: Unlinked NS2B-NS3 protease assay (AID 1347159); also: nearly all actives have a fitted effect of over 60% in size
Outline: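 Compounds, tested up to 114 microM, were incubated for 15 minutes with 25 nM unlinked NS2B-NS3 protease at pH 8.0. Cleavage of 1.5 microM Rhodamine110 substrate was then followed by fluorescence for 15 minutes.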

[3] = tested on: Zika virus NS2B-NS3 protease (linked construct); assay: Primary screen NINDS Rhodamine qHTS for Zika virus inhibitors (AID 1347160); also: nearly all actives have a fitted effect of over 55% in size
Outline: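 Percent inhibition, normalized to uninhibited and enzyme-free controls, is fitted to a 4-parameter Hill equation. Fluorescence change comes from a 15-min cleavage of 1.5 microM bis-peptide Rhodamine110 substrate by 25 nM linked NS2B-NS3 at room temperature.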
% is scaled to controls: 0 for no effect and ±100 for the full control effect.

CC1=CC23[C@H](C=C(C(=O)O)[C@@H]2COC(=O)[C@]3(O)CO)[C@@H]1C (some centres undefined)
inactive: Potency [1] | Potency [2] | Potency [3]

CCC(C)C(=O)OC[C@H]1O[C@H](O[C@H]2O[C@H](CO)[C@@H](O)[C@H](O)[C@H]2O)[C@H](O)[C@@H](O)[C@@H]1O (some centres undefined)
inactive: Potency [1] | Potency [2] | Potency [3]

CC(=O)OC(C)C(C)(O)C(=O)O[C@@H]1CC[C@]2(C)CC(=O)C(=C(C)C)C[C@H]2[C@]1(C)OC(C)=O (some centres undefined)
inactive: Potency [1] | Potency [2] | Potency [3]

O=C(/C=C/c1ccc(O)cc1)O[C@H]1[C@H](OC2CCCCC2O)O[C@H](CO)[C@@H](O)[C@@H]1O (some centres undefined)
inactive: Potency [1] | Potency [2] | Potency [3]

CC1(C)CC[C@]2(C(=O)O[C@@H]3O[C@H](CO)[C@@H](O)[C@H](O)[C@H]3O)CC[C@]3(C)C(=CCC4[C@@]5(C)CC[C@H](O[C@@H]6O[C@H](C(=O)O)[C@@H](O[C@@H]7O[C@H](CO)[C@@H](O)[C@H](O)[C@H]7O)[C@H](O)[C@H]6O[C@@H]6O[C@H](CO)[C@@H](O)[C@H](O)[C@H]6O)C(C)(C)C5CC[C@]43C)C2C1 (some centres undefined)
inactive: outcome [1] inactive [at 9.29 µM] | Potency [2] | Potency [3]

Cc1nc2ccccc2c(-c2ccc3c4c(ccnc24)CCO3)c1[C@H](OC(C)(C)C)C(=O)O
inactive: Potency [1] | Potency [2] | Potency [3]

CNc1nc(C)nc(N[C@H]2CCC[C@@H](C(=O)NCc3ccc(C#N)cc3C(F)(F)F)C2)n1
inactive: Potency [1] | Potency [2] | Potency [3]

C[C@H]1/C=C/C=C/C=C/C=C/C=C/[C@@H](O)[C@H](C(=O)O)[C@H](O)C[C@H](O)CCC[C@H](O)C[C@H](O)C[C@H](O)[C@@H](C)C(=O)O[C@@H]1C
inactive: Potency [1] | Potency [2] | Potency [3]

O=C(Cc1ccccc1)OC[C@H]1O[C@H](O[C@H]2O[C@H](CO)[C@@H](O)[C@H](O)[C@H]2O)[C@H](O)[C@@H](O)[C@@H]1O
inactive: Potency [1] | Potency [2] | Potency [3]

CC1=C2C[C@@]3(C)C(CCC[C@@H]3C)C(O)C2(O)OC1=O (some centres undefined)
inactive: Potency [1] | Potency [2] | Potency [3]

COC(=O)C1C(c2ccc(O)cc2)C(C(=O)O)C1c1ccc(O)cc1 (centres undefined)
inactive: Potency [1] | Potency [2] | Potency [3]

CC(=O)NC1CC(=O)C23C(=O)NC(Cc4c[nH]c5ccccc45)C2C(C)=C(C)C(O)C3/C=C/CC(C)/C=C(/C)C(O)C1O (centres undefined)
inactive: Potency [1] | Potency [2] | Potency [3]

COc1ccc(/C=C/C(=O)O[C@@H]2[C@@H](O[C@@H]3O[C@H](CO)[C@@H](O)[C@H](O)[C@H]3O)[C@@H](O)[C@H](O[C@H]3C4C=CO[C@@H](O[C@@H]5O[C@H](CO)[C@@H](O)[C@H](O)[C@H]5O)C4[C@@]4(CO)O[C@@H]34)O[C@H]2C)cc1 (some centres undefined)
inactive: activity change, negative = cytotoxicity [1] 2.62% [at 9.29 µM] | Potency [2] | Potency [3]

C/C=C/C(=O)OC1/C=C/C(O)C(OC(C)=O)CCC(=O)OC1C (centres undefined)
inactive: Potency [1] | Potency [2] | Potency [3]

COC(=O)C(Cc1ccccc1)NC(=O)c1ccccc1 (centres undefined)
inactive: Potency [1] | Potency [2] | Potency [3]

CC1=C(C)C(=O)OC(C(C)C2C(O)CC3C4C5OC5C5(O)CC(OC6OC(CO)C(OC7OC(C)C(O)C(O)C7O)C(O)C6O)CC(O)C5(C)C4CCC32C)C1 (centres undefined)
inactive: Potency [1] | Potency [2] | Potency [3]

O=C(C1OC1/C=C/c1ccc2c(c1)OCO2)N1CCCCC1 (centres undefined)
inactive: Potency [1] | Potency [2] | Potency [3]

O=C(O)Cc1cn([C@@H]2O[C@H](CO)[C@@H](O)[C@H](O)[C@H]2O[C@@H]2O[C@H](CO)[C@@H](O)[C@H](O)[C@H]2O)c2ccccc12
inactive: Potency [1] | Potency [2] | Potency [3]

CC(C)[C@@](O)(c1ccc2cc(OC(F)F)c(OC(F)F)cc2c1)c1cn[nH]n1
inactive: Potency [1] | Potency [2] | Potency [3]

CC(C)C1(O)C=C2C(=O)CC3C(C)(C(=O)O)CCCC3(C)C2CC1 (centres undefined)
inactive: Potency [1] | Potency [2] | Potency [3]

COc1cc(C2Oc3c(OC)cc(/C=C/C(=O)OC4CC(O)(C(=O)O)CC(O)C4O)cc3C2CO)ccc1O (centres undefined)
inactive: Potency [1] | Potency [2] | Potency [3]

CC1=C2C(=O)C=C(CO[C@@H]3O[C@H](CO)[C@@H](O)[C@H](O)[C@H]3O)[C@@H]2[C@H]2OC(=O)[C@H](C)[C@@H]2[C@@H](O)C1
inactive: Potency [1] | Potency [2] | Potency [3]

COc1cc(/C=C/C(=O)O[C@H]2[C@H](O)[C@@H](CO)O[C@@]2(CO)O[C@H]2O[C@H](CO)[C@@H](O)[C@H](O)[C@H]2O)cc(OC)c1O
inactive: Potency [1] | Potency [2] | Potency [3]
